Sampled rows, rich in hits. Any-hit rate of the full collection: about 11%.
Gal4-VP16 FLuc – counter-screen for ROR gamma inhibitors: Gal4-VP16 reporter | Drosophila S2 Gal4-VP16 UAS-luciferase, luminescence, 20 h | hit rate 3.5% among 310,000 | Potency, µM (highest dose often 53.6 µM), usual class: inhibitors;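 further: Gal4-VP16 expression switched on by copper sulfate through the metallothionein promoter; nearly all actives have a fitted effect of over 50% in size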
SW480 rerep – inducers of DNA re-replication in SW480 colon cancer cells | SW480 DNA re-replication, Hoechst DNA content imaging, 48 h | hit rate 1.8% among 340,000 | Potency, µM (doses to about 46.1 µM), actives largely listed as activators; further: nearly all actives have a fitted effect of over 55% in size
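Readout is total intensity of Hoechst-stained nuclei, excited at 405 nm and collected at 500-530 nm. Compound treatment lasted 48 hr at 37 C in 5% CO2 before staining.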
RORgamma inh – inhibitors of mouse ROR gamma transcriptional activity; P51450; Drosophila S2 Gal4-RORgamma UAS-luciferase reporter, 20 h; Potency, µM (titrated, usually from 53.6 µM), usual class: inhibitors; hit rate 5.4% among 310,000; AID 2551; further: nearly all actives have a fitted effect of over 60% in size
Target sequence (P51450 whole entry, looked up, the tested form may be a part): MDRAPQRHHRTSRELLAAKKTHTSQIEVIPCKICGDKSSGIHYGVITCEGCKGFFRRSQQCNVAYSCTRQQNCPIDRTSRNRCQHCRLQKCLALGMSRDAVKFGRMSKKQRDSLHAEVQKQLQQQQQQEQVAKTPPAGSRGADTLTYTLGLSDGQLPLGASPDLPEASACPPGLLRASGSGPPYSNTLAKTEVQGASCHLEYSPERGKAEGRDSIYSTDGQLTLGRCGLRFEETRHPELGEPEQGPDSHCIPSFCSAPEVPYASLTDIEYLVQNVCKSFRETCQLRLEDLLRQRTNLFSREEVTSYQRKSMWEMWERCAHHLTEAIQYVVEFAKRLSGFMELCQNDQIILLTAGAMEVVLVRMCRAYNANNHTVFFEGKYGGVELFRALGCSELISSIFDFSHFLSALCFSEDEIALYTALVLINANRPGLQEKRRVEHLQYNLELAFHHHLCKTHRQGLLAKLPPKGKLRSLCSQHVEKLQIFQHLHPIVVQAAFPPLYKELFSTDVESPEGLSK
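Using a luciferase readout, inhibitors were identified by reduced reporter activity in Drosophila cells coexpressing a copper-inducible Gal4–ROR gamma fusion and UAS-driven Photinus luciferase, incubated 20 hr after 700 uM copper sulfate.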
MCF10A rereplic – DNA re-replication induction in MCF 10a cells; MCF 10A DNA re-replication, Hoechst nuclear intensity, 48 h; Potency, µM (top dose mostly 46.1 µM), most hits filed as activators; hit rate 2.9% among 350,000; AID 624296; further: nearly all actives have a fitted effect of over 50% in size
IL-1B inflam inh – inflammasome signaling inhibition, IL-1 beta readout; AID 743279; activity change, % at 57.5 µM; hit rate 4.7% among 360,000; THP-1 LPS/ATP IL-1B secretion, AlphaLISA, 16 h; stronger effect = lower value; in the data active means activity change below about -50%; inconclusive means mostly about -30% to -49%
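Secreted IL-1B measured by AlphaLISA bead assay after 16 h compound exposure of THP-1 cells; compounds (final up to 57.5 uM) added 1 h before LPS (250 ng/mL) and ATP (1.25 mM) stimulation; lower signal means less secretion.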
Hits are given with their value; - = inactive; ? = inconclusive; . = no result given; [ ] = dose if it differs, or a comment. Unless noted, the call rests on the fitted dose curve; in most records, active means well fitted curve in the direction sought with a large enough effect; inconclusive means small, poorly fitted or top-dose-only effect, or another doubt; inactive means no such curve, though single readings can be large; an effect the other way counts as inactive or inconclusive.

SMILES	Gal4-VP16 FLuc	SW480 rerep	RORgamma inh	MCF10A rereplic	IL-1B inflam inh
COc1cc(NC(=O)C2CCN(c3cnccn3)CC2)cc(OC)c1OC	-	?	-	-	-
CCC(=O)c1ccc(OC(=O)N2CCOCC2)cc1	-	-	-	-	-
COc1ccc(-c2nn(-c3ccccc3)cc2/C=N/NC(=O)c2cccc(S(=O)(=O)Nc3ccccc3OC)c2)cc1	1.26µM	-	1.26µM	-	-
COc1ccc(NC(=O)C2CCN(S(=O)(=O)c3cccs3)CC2)cc1OC	.	-	.	-	-
O=C(O)CSc1cccc[n+]1[O-]	-	-	-	-	-
Cc1cccc(C2=NN(c3ccccc3)[C@@H](C(=O)N3CCOC3=O)[C@@H]2c2ccc(Cl)cc2)c1	-	25.9µM	-	2.31µM	-
Cc1ccc(NC(=S)N(Cc2ccco2)C(C)c2cccs2)c(Cl)c1 (configuration not stated)	-[10 µM]	-	-	-	-71
CN(C)S(=O)(=O)Nc1cccc(NC(=O)CC23CC4CC(CC(C4)C2)C3)c1	-	-	-	-	-73.1
CNC(=O)c1ccc(Nc2nnc(-c3ccc(O)cc3)c3ccccc23)cc1	-	?	-	-	-
Cc1cc(Cl)ccc1OCCCC(=O)N1CCN(S(=O)(=O)c2ccccc2)CC1	.	-	.	?	-87
NCCOc1ccccc1Cc1ccccc1	-	-[9.22 µM]	-	-	-62
COC(=O)NC(/C(C(=O)OC)=C(\C)NCc1ccccc1)c1ccc(Cl)cc1 (configuration not stated)	-[10 µM]	.	-[10 µM]	.	.
CC(Oc1cccnc1[N+](=O)[O-])C(=O)N1CCc2ccccc21 (configuration not stated)	.	?	.	-	-
COC(=O)c1ccccc1NC(=S)NC(=O)C1CCCCC1	?	-	13µM	-	-
COc1ccc(C(=O)NC(=S)Nc2cc3oc4ccccc4c3cc2OC)cc1	-	-	?	-	-
CCCCn1c(N)c(N(CCC(C)C)C(=O)C2CCCC2)c(=O)[nH]c1=O	.	-	.	-	-
CN(C)c1nc(/C=C(\C#N)C(N)=O)c(Cl)n1-c1ccc(F)cc1	?	?	-	?	-98
CC(C)C[C@@H](CC(=O)N[C@H](CC(=O)N[C@@H]1CCCC[C@H]1C(=O)N[C@H](CC(=O)N[C@@H](CCC(=O)O)CC(=O)O)CC(C)C)C(C)C)NC(=O)[C@@H]1CCCC[C@H]1N	-	.	-	.	.
Cc1ccc(-n2cc(-c3ccccc3)c3c(N4CCOCC4)ncnc32)cc1	-	?	-	18.4µM	?
COc1ccc(N(CC(=O)NC2CCCCC2)C(=O)CCCC(=O)Nc2ccccn2)cc1	-	-	-	-	-
Cc1cc(C)c(C)c(/C=C(/C#N)C(N)=S)c1C	16µM	?	6.3µM	?	-
Cc1ccc(/C=C2\SC(=S)N(CCCC(=O)Nc3ccccn3)C2=O)cc1	1.58µM	-	0.447µM	-	-
Cn1c(=O)[nH]c(=O)c2c1nc(Br)n2CCCSc1nc2ccccc2o1	-	7.3µM	-	13µM	-
C=CCc1ccccc1OCC(O)CN1CCN(c2ccc(OC)cc2)CC1 (configuration not stated)	-	-	-	-	-
CC(C)(C)c1ccc(OCc2ccc(C(=O)N/N=C/c3ccc([N+](=O)[O-])cc3)o2)cc1	10µM	-	?	?	-
SMILES	Gal4-VP16 FLuc	SW480 rerep	RORgamma inh	MCF10A rereplic	IL-1B inflam inh
Cc1cc(NC(=O)NC(=O)c2ccccc2NC(=O)C(C)N)ccc1Oc1ncc(Br)cn1 (configuration not stated)	.	2.9µM	.	?	-
CCOc1ccc(N2CC(C(=O)Nc3cc(S(=O)(=O)N4CCCCC4)ccc3C)CC2=O)cc1 (configuration not stated)	.	-	.	-	-
Clc1ccc(OCCN2CCOCC2)cc1Cl	-	-	-	-	-
CCOC(=O)N/N=C1/C[C@@H](O)[C@@H](O)[C@@H]2[C@@H]3C(=O)N(Cc4ccccc4)C(=O)[C@H]3CC[C@@H]12	-[10 µM]	.	-[10 µM]	.	.
CC(=N\NC(=O)c1ccc([N+](=O)[O-])cc1)/C(=N/O)C(=O)Nc1ccccc1	6.31µM	?	3.98µM	-	-
O=C(N/N=C/c1ccc(-c2ccc(S(=O)(=O)Nc3ncccn3)cc2)o1)c1cc2ccccc2cc1O	-	-[9.22 µM]	-	-	-
COc1ccc(-c2csc(C(O)c3ccc(F)cc3)n2)cn1 (configuration not stated)	.	.	.	.	-
CCCCOc1ccc(C2=CSC3=NCCN23)cc1[N+](=O)[O-]	-	-	-	-	-
O=c1cc(C(F)(F)F)[nH]c2c(OC(F)(F)F)cccc12	?	?	?	?	-59.0
